In PubChem BioAssay (NCI):
Compounds without any hit were thinned out: in the full panel of roughly 79,000, 15% have a hit. Values without a mark were called inactive. The source made the active and inactive calls. Rule as the data show it: active = growth inhibition above about 70%; inactive = the rest.

What was measured:
[1] = NCI Yeast Anticancer Drug Screen. Data for the rad50 strain (AID 155);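 also: 0% = growth of vehicle-only cultures of the same strain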; conditions: S. cerevisiae rad50 strain growth inhibition, hits give high values
In short: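 A DNA repair-deficient yeast mutant serves as the test organism; compound-induced growth inhibition is calculated against vehicle-treated cells.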

[2] = NCI Yeast Anticancer Drug Screen. Data for the mec2-1 strain (AID 157); conditions: S. cerevisiae mec2-1 strain, hits give high values
In short: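 Readout is yeast growth inhibition, normalised to vehicle-treated controls, in the mec2-1 strain exposed to compound.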

[3] = NCI Yeast Anticancer Drug Screen. Data for the sgs1 mgt1 strain (AID 161);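 also: 0% = growth of cultures given vehicle only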; conditions: S. cerevisiae sgs1 mgt1 strain, hits give high values
In short: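 This yeast growth screen uses a strain with defined DNA-repair lesions; compound-treated growth is compared with vehicle-treated growth.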

[4] = NCI Yeast Anticancer Drug Screen. Data for the cln2 rad14 strain (AID 165);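 also: 0% = growth equal to vehicle treated cultures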; conditions: S. cerevisiae cln2 rad14 strain, hits give high values
In short: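 Relative to vehicle controls, growth inhibition of compound-treated cln2 rad14 yeast was recorded.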

[5] = NCI Yeast Anticancer Drug Screen. Data for the bub3 strain (AID 167); conditions: S. cerevisiae bub3 mutant strain, hits give high values
In short: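 Inhibition values come from growth of compound-treated mutant yeast normalised to vehicle-treated controls.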

[6] = NCI Yeast Anticancer Drug Screen. Data for the mlh1 rad18 strain (AID 175); conditions: S. cerevisiae mlh1 rad18 strain growth inhibition, hits give high values
In short: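 Test agents were incubated with a yeast strain of defined genotype (DNA damage repair defect). Inhibition of growth was derived by comparison with vehicle-exposed cultures.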

[7] = at 5.0 µM (retest, dose inferred, filed as 0.5)
[8] = at 50.0 µM (retest, dose inferred, filed as 5.0)

| SMILES | growth inhibition [1, 7] | growth inhibition [1, 8] | growth inhibition ([1]; at 50.0 µM) | growth inhibition [2, 7] | growth inhibition [2, 8] | growth inhibition ([2]; at 50.0 µM) | growth inhibition [3, 7] | growth inhibition [3, 8] | growth inhibition ([3]; at 50.0 µM) | growth inhibition [4, 7] | growth inhibition [4, 8] | growth inhibition ([4]; at 50.0 µM) | growth inhibition [5, 7] | growth inhibition [5, 8] | growth inhibition ([5]; at 50.0 µM) | growth inhibition [6, 7] | growth inhibition [6, 8] | growth inhibition ([6]; at 50.0 µM) |
| --- | --- | --- | --- | --- | --- | --- | --- | --- | --- | --- | --- | --- | --- | --- | --- | --- | --- | --- |
| CC1(C)OC(=O)C(=NNc2ccccc2[N+](=O)[O-])C(=O)O1 | 5% | 4% | -6.9% | 2% | 19% | 5.75% | 2% | 16% | 1.25% | -2% | 12% | 29.4% | 3% | 21% | 21.5% | 2% | 7% | 18.1% |
| COc1ccc(/C=C2\SC(=S)N(/C=C(/C#N)C(=O)c3ccc4ccccc4c3)C2=O)cc1OC | -11% | 98% (active) | 97.4% (active) | -18% | 99% (active) | 98.5% (active) | 1% | 98% (active) | 97.2% (active) | -13% | 97% (active) | 95.3% (active) | -22% | 98% (active) | 98.6% (active) | 5% | 99% (active) | 98.3% (active) |
| Cc1cccc2nc3nc(Cl)c(Cl)nc3n12 | 4% | 76% (active) | 75.7% (active) | 17% | 82% (active) | 50.1% | 13% | 91% (active) | 64.5% | 7% | 54% | 51.5% | 8% | 36% | 51.4% | 26% | 95% (active) | 90.8% (active) |
| O=[N+]([O-])c1ccc(CO)o1 | 10% | 68% | 93.1% (active) | 0% | 10% | 38.8% | 2% | 14% | 76.4% (active) | 3% | -2% | 29.1% | 0% | 1% | 26.7% | 6% | 33% | 84.5% (active) |
| O=C(NNc1ccccc1)C(O)C(O)C(O)C(O)C(O)C(O)C(O)CO (centres undefined) | 17% | 87% (active) | 69.1% | 10% | 78% (active) | 39.4% | 10% | 82% (active) | 88.1% (active) | 3% | 82% (active) | 95.9% (active) | 1% | 94% (active) | 88.3% (active) | 45% | 96% (active) | 92.8% (active) |
| COc1ccc2c(c1)CCCN2CCCCCCCN1CCCCC1 | 13% | 49% | 72.5% (active) | 16% | 34% | 45.5% | 26% | 73% (active) | 77.1% (active) | 22% | 58% | 90.2% (active) | 34% | 64% | 83.5% (active) | 32% | 73% (active) | 63.1% |
| C/C=C\C(/C=C/C)(C(=O)OCCN(C)C)C(/C=C\C)(/C=C/C)C(=O)OCCN(C)C (centres undefined) | 5% | 97% (active) | 98% (active) | 2% | 97% (active) | 96.8% (active) | 5% | 96% (active) | 95.8% (active) | 2% | 97% (active) | 96.5% (active) | 2% | 95% (active) | 95.4% (active) | 3% | 97% (active) | 97% (active) |
| COc1ccc(CN2CCCN(Cc3ccc(OC)cc3OC)C2c2cc(Cl)cc(Cl)c2O)c(OC)c1 | 10% | 52% | 73.8% (active) | 16% | 93% (active) | 33.3% | -10% | 75% (active) | 76.2% (active) | -2% | 35% | 30.9% | 3% | 79% (active) | 3.9% | 27% | 94% (active) | 61.4% |
| C/C(=N\NS(=O)(=O)c1ccc(C)cc1)c1cc2ccccc2n1C | 0% | 85% (active) | 74.9% (active) | -24% | 65% | 44.2% | -17% | 82% (active) | 63.2% | -5% | 92% (active) | 78.5% (active) | 31% | 93% (active) | 60.7% | 3% | 86% (active) | 65.2% |
| CC(=O)Oc1c(C2CCCCC2)cc([N+](=O)[O-])cc1[N+](=O)[O-] | 96% (active) | 99% (active) | 99.5% (active) | 91% (active) | 99% (active) | 99.7% (active) | 98% (active) | 99% (active) | 99.5% (active) | 79% (active) | 99% (active) | 98% (active) | 85% (active) | 99% (active) | 99.5% (active) | 97% (active) | 98% (active) | 99.6% (active) |
| N#CC(Nc1cccc(C(F)(F)F)c1)c1ccccc1C(F)(F)F (centres undefined) | -4% | 97% (active) | 86% (active) | 3% | 97% (active) | 92% (active) | -11% | 97% (active) | 90.1% (active) | 25% | 46% | 89% (active) | 10% | 97% (active) | 90.5% (active) | -12% | 98% (active) | 84.8% (active) |
| COc1ccc(/C=N/N=c2\[nH][nH]/c(=N\N=C\c3ccc(OC)c4ccccc34)c3ccccc23)c2ccccc12 | 15% | 34% | 57.6% | 0% | 59% | 47.5% | 4% | 76% (active) | 86.9% (active) | -7% | 28% | 37.6% | 0% | 78% (active) | 33.4% | 12% | 85% (active) | 65% |
| CC(=O)OCc1ccc([N+](=O)[O-])o1 | 2% | 78% (active) | 96.3% (active) | -7% | 22% | 98.3% (active) | 3% | 67% | 64.3% | 0% | 96% (active) | 98.2% (active) | -2% | 73% (active) | 98.9% (active) | 1% | 86% (active) | 98% (active) |
| CSc1ccc(/C=C2\CN(C)C/C(=C\c3ccc(SC)cc3)C2=O)cc1 | 43% | 52% | 73.5% (active) | -7% | 32% | 70% (active) | 36% | 61% | 91.6% (active) | 34% | 33% | 68.4% | 25% | 45% | 44% | 29% | 15% | 82.8% (active) |
| COC(=O)/C(C#N)=C/c1cc(OC)c(O)cc1Br | 46% | 56% | 48.6% | 31% | 44% | 40% | 44% | 68% | 42.1% | 35% | 43% | 43.8% | 46% | 48% | 46.5% | 54% | 76% (active) | 31.1% |
| Cc1c2cc[n+](C)cc2c(COC2OC(CO)C(O)C2O)c2c3ccccc3n(C)c12 (centres undefined) | 23% | 44% | 65% | 10% | 10% | 23.6% | -12% | 23% | 17.9% | 19% | 24% | 18.1% | 12% | 14% | 28.1% | 13% | 14% | 23.2% |
| O=C(O)c1cc2oc(-c3ccccc3)cc2[nH]1 | -11% | 71% (active) | 72.5% (active) | -8% | 71% (active) | 88.7% (active) | 7% | 74% (active) | 47.9% | -32% | 34% | 69.8% | -14% | 51% | 83.8% (active) | -9% | 80% (active) | 87.3% (active) |
| O=C(c1ccccc1)c1ccc2c(c1Cl)C(=O)c1ccccc1C2=O | -6% | -1% | 43% | -3% | -7% | 43.8% | 0% | 0% | 63.8% | 14% | -16% | 4% | -8% | -11% | 80.5% (active) | 1% | 0% | 65.2% |
